Results from PubChem BioAssay (NCI).
This is part of a sample that, as a whole, favours compounds with a hit. Of some 83,000 tested, about 20% had one in any assay.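 A percent growth of 40 corresponds to 60% growth inhibition; 0 means no net growth; -100 means all cells died. Active threshold: below 10.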 Values without a mark were called inactive. The source made the active and inactive calls.

These compounds were tested on HS 578T breast (assay: NCI-60 one-dose screen, 48 h (100 = growth as untreated, 0 = no growth, -100 = all killed)). Details: 10 µM unless noted.

| Structure (SMILES) | growth |
| --- | --- |
| O=C(Nc1cccnc1Nc1ccc(Cl)cc1)c1cn(Cc2cccc(Oc3ccccc3)c2)nn1 | 39.9% |
| C1CCC(N2CN3c4nonc4N4CN(C5CCCCC5)CN5c6nonc6N(C2)C3C45)CC1 (centres undefined) | 86.6% |
| N#Cc1c(-c2ccc(Br)cc2)nc2c(N=Nc3ccc(S(N)(=O)=O)cc3)c(N)nn2c1N | 45.1% |
| COc1cc(/C=C/C(=O)c2cc(OC)c(OC)c(OC)c2)ccc1Oc1nc2c(c(=O)n(C)c(=O)n2C)n1C | 26.7% |
| CC1(/C=C/c2ccc(-c3ccccc3)cc2)CCn2cnc3ncnc(c32)N1O (centres undefined) | 55.5% |
| CCCc1cc(=O)oc2c(C(=O)CC(C)C)c(O)c(CC=C(C)C)c(O)c12 | 28.1% |
| CS(=O)(=O)Nc1cc(-c2ccc3ncnc(Nc4ccc(OCc5ccccn5)c(Cl)c4)c3c2)cnc1Cl | -19.7% (active) |
| CCN1CCN(CCNc2nccc(-c3c(-c4ccc(F)c(O)c4)nc4occn34)n2)S1(=O)=O | 42.6% |
| COc1ccc(C2[C@@H](Cl)C(=O)N2c2cc(OC)c(OC)c(OC)c2)cc1Cl (some centres undefined) | 31% |
| CN1CCN(Cc2ccc(NC(=O)c3cncc(C#Cc4cnc(N)cc4C#N)c3)cc2C(F)(F)F)CC1 | -8.07% (active) |
| CN(C)c1ccc([C@@H](C(=O)Nc2cccc([N+](=O)[O-])c2)N(C(=O)c2cc3ccccc3[nH]2)c2cccc([N+](=O)[O-])c2)cc1 | 93.5% |
| c1cc(OCCN2CCCCC2)ccc1CNc1ccc2nc(CCC3CCCCC3)[nH]c2c1 | 45.8% |
| Cc1[nH]n(-c2cccc(Cl)c2)c(=O)c1/C=C1\C=c2ccccc2=CC1=O | 82.2% |
| CC(C)(C)OC(=O)CN1CCc2c(sc3ncnc(N4CCN(c5ccc(F)cc5)CC4)c23)C1 | 70.4% |
| Cc1ccc2c(c1)sc1nc(-c3c[nH]c4ccccc34)c(Nc3ccccc3)n12 | 98.7% |
| Cn1c(C#N)ccc1-c1ccc(F)c(NC(=O)c2ccc(F)cc2)c1 | 71.5% |
| CCOC(=O)C1=C(CC(O)c2ccc(OC)cc2OC)NC(=O)NC1c1ccccc1 (centres undefined) | 117% |
| CCSc1ccnc(N)n1 | 117% |
| Cc1ccc(S(=O)(=O)c2nc(-c3ccccc3)oc2SCC(N)=O)cc1 | 101% |
| CN(C)c1ccc(/C=N\NC(=O)c2ccc3nc(-c4ccc(Cl)cc4)[nH]c3c2)cc1 | 70% |

| Structure (SMILES) | growth |
| --- | --- |
| CCOC(=O)C1=C(c2ccccc2)N=C2N(c3ccccc3)N=C(C(C)=O)N2C1c1ccc(F)cc1 (centres undefined) | 92.1% |
| CN(C)Cc1ccc(NC(=O)c2cncc(C#Cc3cnc(N)c4ncccc34)c2)cc1C(F)(F)F | 70.5% |
| CCN(CC)CCn1c2ccc(OC)cc2c2sc3cc(O)ccc3c(=O)c21 | 60% |
| Cc1cc(=O)oc2cc(Oc3nc(Br)cn4c(Br)cnc34)ccc12 | 69.9% |
| Nc1[nH]nc2nc(-c3ccccc3)n3c4ccccc4nc3c12 | 106% |
| O=[N+]([O-])c1ccccc1Sc1ccccc1[N+](=O)[O-] | 95.8% |
| CC1(C)N=C(N)N=C(N)N1c1ccc(S(=O)(=O)Nc2nccs2)cc1 | 103% |
| c1ccc(-c2ccc3c(c2)C2(CCNCC2)CN3)cc1 | 93.6% |
| CCOC(=O)/C=C1\S/C(=N\Nc2cc(=O)[nH]c3ccc(Br)cc23)N(c2ccccc2)C1=O | 74.7% |
| COc1ccc(C2CC(n3ccnc3)c3cc(OC)c(OC)c(OC)c32)cc1O (centres undefined) | 85.4% |
| COC(=O)c1c2c(c[n+]([O-])c1C)C(=O)C=C(NCc1ccccc1)C2=O | -15.5% (active) |
| COc1ccc2c(c1)c(-c1nc(-c3ccc4ccccc4c3)cs1)cn2C | 97% |
| Cc1ccc2c(c1)nc(C)n2-c1ncnc2c1CC(C)c1cc(O)ccc1N2C (centres undefined) | 34.7% |
| Cc1cc(N2CCN(CC(=O)Nc3ccc4c(ccn4Cc4ccccc4)c3)CC2)nc(N2CCOCC2)n1 | 82.8% |
| COCCn1cc(-c2csc(-c3c[nH]c4ccc(F)cc34)n2)c2cccnc21 | 52.2% |
| Cc1ccc(C(=O)c2ccc(CC(=O)N/N=C/c3cccc(O)c3O)n2C)cc1 | 87.4% |
| CC[C@@H](C(=O)[C@@H](C)[C@@H](O)[C@H](C)[C@@H]1O[C@@H]([C@@H](CC)C(=O)ONC(=O)c2ccccc2O)CC[C@@H]1C)C1O[C@]2(C=CC(=O)[C@]3(CC[C@@](C)([C@H]4CC[C@](O)(CC)[C@H](C)O4)O3)O2)[C@H](C)C[C@@H]1C (some centres undefined) | 43.9% |
| COc1cc(-c2nccc3[nH]c(-c4cccc5[nH]ccc45)nc23)cc(OC)c1OC | 38.4% |
| CC(C)Cc1nc(Nc2ccccc2)[nH]c(=O)c1C#N | 36.2% |
